Screening data (PubChem BioAssay)
Coupling enz – inhibits coupling enzyme system, counter-screen for aldolase hits. coupling enzyme system counterscreen, AmpLite Red fluorescence. activity change, negative = inhibition, % at 58.2 µM, hits read low. 290,000 compounds, 0.67% hits; in the data active means activity change below about -30%
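Activity here indicates interference with the coupling reaction, not aldolase inhibition. Compounds at 57.5 uM final met coupling enzymes for 10 min at RT; substrate and AmpLite Red detection followed, with a 525/598 nm fluorescence read after 20 min.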
Sfp inh – blocks B. subtilis Sfp PPTase activity; Potency, µM, hits mostly inhibitors; Biochemical Sfp PPTase activity, qHTS; 310,000 compounds, 3.5% hits;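 further: the enzyme is Sfp with the accession as filed and its product quenches rhodamine fluorescence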
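Sfp 15 nM + cpd, 15 min RT; start w/ rhodamine-CoA 5 uM, BHQ-2-YbbR 12.5 uM (final); 50 mM Hepes pH 7.6, 10 mM MgCl2, 0.01% NP-40, 0.01% BSA; read 525/598 nm at 0 and 30 min.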
Giardia killer – kills Giardia lamblia; Giardia lamblia trophozoite viability; activity change, % at 7.66 µM, hits read low; 340,000 compounds, 0.15% hits; in the data active means activity change below about -80%; inconclusive means between about -30% and that limit;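 further: parasites exposed to compound for two days anaerobically before the ATP read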
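Killing of trophozoites was scored by loss of ATP luminescence after a 48 hrs anaerobic exposure to compounds at 37 deg C, using 100 cells per well.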
ELG1 DNA repair – inhibitors of ELG1-dependent DNA repair in HEK293T cells; HEK293T ELG1-luciferase reporter, luminescence, 16 h; DNA damage induced by 5-fluorouridine; Potency, µM (top dose mostly 46.1 µM), hits mostly inhibitors; 330,000 compounds, 2.3% hits; further: nearly all actives have a fitted effect of over 55% in size
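5-Fluorouridine DNA damage + compound/DMSO, 2,000 cells/well, 16 h, 37 °C/5% CO2. ONE-Glo, 30 min RT, luminescence. Readout = decrease in reporter signal.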
ELG1 FLuc counter – luciferase inhibition in cell-free luciferin readout for ELG1 hits; shares compounds with ELG1 DNA repair; cell-free firefly luciferase luminescence counter-screen, ViewLux; Potency, µM (series often up to 46.1 µM), most hits filed as inhibitors; 350 compounds, 3% hits
ELG1-Luc inh – inhibits ELG1-dependent DNA repair in HEK293T cells, confirmed | shares compounds with ELG1 DNA repair | HEK293T ELG1-luciferase levels, luminescence; cells co-treated with 5-fluorouridine | Potency, µM (titrated, usually from 46.1 µM), most hits filed as inhibitors | 670 compounds, 68% hits | AID 624248; further: nearly all actives have a fitted effect of over 55% in size
Target sequence (Q96QE3 whole entry, looked up): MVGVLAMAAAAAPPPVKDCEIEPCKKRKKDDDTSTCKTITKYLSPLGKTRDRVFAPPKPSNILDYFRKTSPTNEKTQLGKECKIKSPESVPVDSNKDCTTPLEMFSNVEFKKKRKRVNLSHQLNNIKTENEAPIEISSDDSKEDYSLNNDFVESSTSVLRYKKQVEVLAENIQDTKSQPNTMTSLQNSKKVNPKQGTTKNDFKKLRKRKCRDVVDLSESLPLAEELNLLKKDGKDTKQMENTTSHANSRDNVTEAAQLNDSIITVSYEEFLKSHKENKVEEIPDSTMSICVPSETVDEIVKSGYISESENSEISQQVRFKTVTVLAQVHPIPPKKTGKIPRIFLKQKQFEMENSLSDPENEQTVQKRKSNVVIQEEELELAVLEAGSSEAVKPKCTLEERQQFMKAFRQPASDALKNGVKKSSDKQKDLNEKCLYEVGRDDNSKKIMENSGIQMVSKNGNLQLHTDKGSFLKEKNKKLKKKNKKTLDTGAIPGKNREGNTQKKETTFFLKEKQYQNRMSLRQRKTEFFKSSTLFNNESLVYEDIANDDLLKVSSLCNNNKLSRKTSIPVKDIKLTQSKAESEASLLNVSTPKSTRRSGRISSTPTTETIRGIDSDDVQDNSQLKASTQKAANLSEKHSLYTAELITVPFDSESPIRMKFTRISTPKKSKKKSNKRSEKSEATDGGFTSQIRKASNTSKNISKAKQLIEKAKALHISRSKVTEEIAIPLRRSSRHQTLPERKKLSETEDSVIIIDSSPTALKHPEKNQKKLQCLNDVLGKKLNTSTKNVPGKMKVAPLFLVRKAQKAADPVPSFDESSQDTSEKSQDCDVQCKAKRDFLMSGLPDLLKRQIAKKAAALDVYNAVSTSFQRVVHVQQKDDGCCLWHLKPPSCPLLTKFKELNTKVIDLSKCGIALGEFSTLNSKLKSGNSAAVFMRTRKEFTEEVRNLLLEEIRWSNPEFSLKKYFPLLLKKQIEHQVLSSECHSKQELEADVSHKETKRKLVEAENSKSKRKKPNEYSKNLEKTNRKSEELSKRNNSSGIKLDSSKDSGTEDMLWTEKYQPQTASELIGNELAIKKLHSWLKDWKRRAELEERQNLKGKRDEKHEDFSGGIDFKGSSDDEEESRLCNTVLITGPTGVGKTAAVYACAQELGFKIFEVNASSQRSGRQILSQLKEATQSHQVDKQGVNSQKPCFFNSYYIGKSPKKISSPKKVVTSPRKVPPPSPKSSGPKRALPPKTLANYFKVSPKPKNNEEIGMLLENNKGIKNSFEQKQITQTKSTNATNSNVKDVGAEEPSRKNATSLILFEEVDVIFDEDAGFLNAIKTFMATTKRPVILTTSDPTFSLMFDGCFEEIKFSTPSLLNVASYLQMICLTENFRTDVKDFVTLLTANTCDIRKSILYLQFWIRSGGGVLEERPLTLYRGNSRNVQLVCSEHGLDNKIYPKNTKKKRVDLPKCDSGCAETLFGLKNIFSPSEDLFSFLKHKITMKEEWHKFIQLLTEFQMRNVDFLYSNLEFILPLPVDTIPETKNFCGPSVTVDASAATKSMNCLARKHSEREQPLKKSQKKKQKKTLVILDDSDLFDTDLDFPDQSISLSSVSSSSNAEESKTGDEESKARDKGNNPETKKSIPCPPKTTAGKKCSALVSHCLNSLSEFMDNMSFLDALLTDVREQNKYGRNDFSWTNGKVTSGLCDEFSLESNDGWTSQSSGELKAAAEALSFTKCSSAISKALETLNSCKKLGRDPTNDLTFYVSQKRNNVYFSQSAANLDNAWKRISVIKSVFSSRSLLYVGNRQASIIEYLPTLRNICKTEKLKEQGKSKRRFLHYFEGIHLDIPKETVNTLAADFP
ELG1-Luc MMS – MMS-stimulated human ELG1 repair inhibition, confirmed | shares compounds with ELG1 DNA repair | HEK293T luciferase-tagged ELG1 level, MMS stimulated | Potency, µM (titrated, usually from 46.1 µM), actives largely listed as inhibitors | 670 compounds, 53% hits | AID 624249; further: nearly all actives have a fitted effect of over 60% in size
ELG1 5-FU – confirmation of ELG1 repair inhibitors: viability with 5FU; shares compounds with ELG1 DNA repair; cell viability with 5-FU, ELG1-dependent repair; Potency, µM (doses to about 46.1 µM), actives largely listed as cytotoxic; 670 tested, under 10 active;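 further: ELG1-luc HEK293T cells cotreated with 5-fluorouridine at 10 µM final; viability measured 16 h after compound addition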
ELG1 MMS cell – confirmation of ELG1 repair inhibitors: viability with MMS | shares compounds with ELG1 DNA repair | Cell viability with MMS, ELG1-dependent DNA repair | Potency, µM (doses to about 46.1 µM), usual class: cytotoxic | 670 compounds, 33% hits | AID 624251;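 further: ELG1-luc HEK293T cells co-treated with 10 µM MMS; viability read 16 h after compound addition; nearly all actives have a fitted effect of over 60% in size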
Cell viab unstim – affects unstimulated cell viability, ELG1 hit counter-screen; shares compounds with ELG1 DNA repair; cell viability counter-screen, unstimulated, luminescence; Potency, µM (top dose mostly 45.9 µM), most hits filed as cytotoxic; 900 compounds, 8% hits;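 further: compound exposure lasted 16 hours before reading; nearly all actives have a fitted effect of over 55% in size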
FLuc biochem – firefly luciferase inhibition counter-screen | Potency, µM (highest dose often 57.5 µM), hits mostly inhibitors | 350 compounds, 10% hits | purified firefly luciferase, luminescence counter-screen | shares compounds with ELG1 DNA repair
Of the large screens only hits and unclear results are named; the others gave an inactive call (follow-up assays come after a bar, where shown). Shown are actives, neighbours in structure and some others; about 5.5% of the full set was active somewhere. Unless noted, the call rests on the fitted dose curve; in most records, active means well fitted curve in the direction sought with a large enough effect; inconclusive means small, poorly fitted or top-dose-only effect, or another doubt; inactive means no such curve, though single readings can be large; an effect the other way counts as inactive or inconclusive.

COc1ccccc1-n1c(SC)nc2c(sc(=S)n2-c2ccccc2)c1=O	none
CN(C)S(=O)(=O)Oc1ccc(C(=O)Nc2ccc([N+](=O)[O-])cc2)cc1	ELG1 DNA repair 2.9µM | ELG1-Luc inh 0.71µM | ELG1-Luc MMS 3.1µM | ELG1 5-FU inconclusive | ELG1 MMS cell inconclusive | Cell viab unstim inactive
NC(=S)n1[nH]c(-c2ccc([N+](=O)[O-])cc2)c(N=Nc2ccc(O)cc2)c1=O	none
CCc1cc2c(nc1CC)CCN(CC/C(C)=N/OC[C@@H](C)[C@H](OCc1ccccc1)C(C)C)C2	none (no result: Giardia killer, ELG1 DNA repair)
O=C1CC(Sc2cccs2)C(=O)N1c1ccccc1 (configuration not stated)	none
Cc1cccc(-n2c(N)c(-c3nc4ccccc4n3C)c3nc4ccccc4nc32)c1	ELG1 DNA repair 1.84µM | ELG1-Luc inh 2.23µM | ELG1-Luc MMS inactive | ELG1 5-FU inconclusive | ELG1 MMS cell inactive | Cell viab unstim inconclusive
COc1cc(OC)c2c(-c3cccc(-c4ccc(N(C)C)cc4)c3)cc(=O)oc2c1	ELG1 DNA repair inconclusive | Cell viab unstim inactive
CN1CCN(c2oc(-c3ccco3)nc2S(=O)(=O)c2ccccc2)CC1	none
Cn1cc(C(=O)N/N=C/c2c(O)ccc3ccccc23)ccc1=O	ELG1 DNA repair 2.3µM | ELG1-Luc inh inconclusive | ELG1-Luc MMS 3.1µM | ELG1 5-FU inactive | ELG1 MMS cell 14µM | Cell viab unstim inconclusive
O=[N+]([O-])c1cc2c(c(CSc3nnc(Nc4ccccc4)s3)c1)OCOC2	ELG1 DNA repair 4.6µM | ELG1-Luc inh inconclusive | ELG1-Luc MMS 1µM | ELG1 5-FU inactive | ELG1 MMS cell 0.79µM | Cell viab unstim inconclusive
O=C1COc2ccc(C(=O)COC(=O)/C=C/c3cccc(F)c3)cc2N1	ELG1 DNA repair 1.8µM | ELG1-Luc inh 5µM | ELG1-Luc MMS inactive | ELG1 5-FU inactive | ELG1 MMS cell inactive | Cell viab unstim inactive
Nc1ncnc(N2CCc3ccccc32)c1[N+](=O)[O-]	ELG1 DNA repair 1.8µM | ELG1-Luc inh 1.6µM | ELG1-Luc MMS 7.9µM | ELG1 5-FU inactive | ELG1 MMS cell inactive | Cell viab unstim inactive
CCCN(CCC(=O)Nc1ccccc1F)CC1CC1	none
CC1CCC(NC(=O)CCS(=O)(=O)c2ccc3c(c2)oc(=O)n3C)CC1 (configuration not stated)	none (no result: Coupling enz)
O=C(Cc1cccc(NC(=O)C2CCN(S(=O)(=O)c3cccc([N+](=O)[O-])c3)CC2)c1)Nc1cccc(C(=O)N2CCOCC2)c1	none (no result: Coupling enz, Sfp inh, ELG1 DNA repair)
Cc1onc(-c2ccccc2Cl)c1C(=O)N[C@H]1C(=O)N2[C@H]1SC(C)(C)[C@H]2C(=O)O	none (no result: Giardia killer, ELG1 DNA repair)
CCOc1cccc(-c2nnc3sc(-c4cc(OC)c(OC)c(OC)c4)nn23)c1	ELG1 DNA repair 3.26µM | ELG1-Luc inh inconclusive | ELG1-Luc MMS inactive | ELG1 5-FU inactive | ELG1 MMS cell inactive | Cell viab unstim inconclusive
C[C@H](N)c1nnc(SCC(=O)c2ccc(Cl)cc2)o1	none
